# PubChem BioAssay (NCATS)
# Inconclusive results are not listed. A call without a number means that no potency is given here. The source made the active and inactive calls. Calls follow the shape of the dose curve; as a rule, active = well fitted curve in the direction sought with a large enough effect; inconclusive = small, poorly fitted or top-dose-only effect, or another doubt; inactive = no such curve, though single readings can be large; an effect the other way counts as inactive or inconclusive.
# Biological target: Metallo-beta-lactamase type 2 (Klebsiella pneumoniae) (UniProt C7C422)
# Assay: qHTS to identify inhibitors of the New Delhi Metallo-beta-lactamase (NDM): assay validation screen against the NCATS LOPAC Collection (AID 1794843);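 also: nitrocefin turnover by NDM-1 measured as 485 nm absorbance at plateau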
# Settings: NDM-1 enzyme, nitrocefin hydrolysis, absorbance 485 nm; series mostly up to 38.4 µM
# Procedure, shortened: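 Nitrocefin hydrolysis (50 uM substrate stock) by NDM-1, 2 nM final, was followed by 485 nm absorbance after compound preincubation; buffer was 50 mM HEPES pH 7.0, 1 uM ZnSO4, 0.01% Tween20.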
# Chain of Metallo-beta-lactamase type 2 (Klebsiella pneumoniae) (C7C422 whole entry, looked up): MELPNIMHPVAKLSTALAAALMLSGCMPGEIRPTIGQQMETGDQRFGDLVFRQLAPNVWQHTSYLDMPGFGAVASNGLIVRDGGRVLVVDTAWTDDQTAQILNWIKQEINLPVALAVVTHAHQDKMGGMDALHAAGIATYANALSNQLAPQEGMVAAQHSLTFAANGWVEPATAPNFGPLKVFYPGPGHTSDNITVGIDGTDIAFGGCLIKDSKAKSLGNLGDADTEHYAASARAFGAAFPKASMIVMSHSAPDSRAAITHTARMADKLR
row,SMILES,outcome
1,NCC1(CC(=O)O)CCCCC1,inactive
2,Cc1cccc(C)c1NC(=O)CN1CCCC1=O,inactive
3,Fc1ccc(C(OCCN2CCN(CCCc3ccccc3)CC2)c2ccc(F)cc2)cc1,inactive

# Biological target: Glutathione peroxidase 1 (Homo sapiens) (UniProt P07203)
# Assay: Primary qHTS Assay for Inhibitors of Recombinant Selenoprotein Glutathione Peroxidase 1 (GPX1) (AID 1845191); also: nearly all actives have a fitted effect of over 65% in size; also: potency is read from the fitted curve at half-maximal effect
# Settings: recombinant GPX1, GR-coupled NADPH fluorescence, 15 min; series mostly up to 48.8 µM
# Procedure, shortened: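 NADPH consumption tracked by fluorescence at 340/450 nm between t=0 and t=15 min, room temperature. Final mix: 10 nM GPX1, 100 nM glutathione reductase, 1 mM GSH, 0.5 mM NADPH, 0.5 mM cumene hydroperoxide, 0.01% BSA; 30 min compound–enzyme preincubation.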
# Chain of Glutathione peroxidase 1 (Homo sapiens) (P07203 whole entry, looked up): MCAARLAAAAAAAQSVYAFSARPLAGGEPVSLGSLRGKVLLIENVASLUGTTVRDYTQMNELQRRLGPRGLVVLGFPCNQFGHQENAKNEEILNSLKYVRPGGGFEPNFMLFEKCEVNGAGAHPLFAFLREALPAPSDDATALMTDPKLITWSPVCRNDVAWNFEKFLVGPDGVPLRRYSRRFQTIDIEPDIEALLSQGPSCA
row,SMILES,Potency
1,CCC(COC(=O)c1cc(OC)c(OC)c(OC)c1)(c1ccccc1)N(C)C (stereo not given),inactive
2,N[C@@H]1C[C@H]1c1ccccc1,inactive
3,N[C@@H](Cc1ccc(N(CCCl)CCCl)cc1)C(=O)O,inactive
4,COC[C@@H](NC(C)=O)C(=O)NCc1ccccc1,inactive
5,CC(C)(C)CC(C)(C)c1ccc(O)cc1,inactive
6,C=CCN1CC[C@]23c4c5ccc(O)c4O[C@H]2C(=O)CC[C@@]3(O)[C@H]1C5,inactive
7,Cc1cc(SCc2sc(-c3ccc(C(F)(F)F)c(F)c3)nc2C)ccc1OCC(=O)O,12.8 µM (active)
8,FC(F)(F)c1cccc(C2=CCN(CCc3ccc4ccccc4c3)CC2)c1,inactive
9,C[C@]12CC[C@H]3[C@@H](CCC4=CC(=O)CC[C@@H]43)[C@@H]1CC[C@@H]2OC(=O)CCc1ccccc1,inactive
10,CCC(C(N)=O)N1CCCC1=O (stereo not given),inactive
11,COc1ccc(Cc2nccc3cc(OC)c(OC)cc23)cc1OC,inactive
12,C#CCN(C)[C@H](C)Cc1ccccc1,inactive
13,CCCC1CCCCN1 (stereo not given),inactive
14,O=C1CC[C@@]2(O)[C@H]3Cc4ccc(O)c5c4[C@@]2(CCN3CC2CC2)[C@H]1O5,inactive
15,CNC(=O)N1N=C(c2ccc(N)cc2)c2cc3c(cc2CC1C)OCO3 (stereo not given),inactive
16,Oc1cc(Cl)ccc1Oc1ccc(Cl)cc1Cl,inactive
17,Oc1ccccc1-c1ccccc1,inactive
